From PubChem BioAssay (NCI)
Compounds without any hit were thinned out: in the full panel of roughly 83,000, 20% have a hit.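 The endpoint reported here, percent growth, reads 100 for growth as untreated, 0 for no net growth and -100 for all cells dead.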 Unmarked numbers belong to inactive results. Calls of active or inactive are those of the source. The calls were made as follows: active = growth percent below 10; inactive = the rest.

The compounds below were run on UACC-62 melanoma (assay: NCI-60 one-dose screen, 48 h (100 = growth as untreated, 0 = no growth, -100 = all killed)). Settings: 10 µM unless noted.

| Compound | growth |
| --- | --- |
| COCCCC/C(=N\OCCN)c1ccc(C(F)(F)F)cc1 | 97.5% |
| Cc1ccccc1N=C(c1ccccc1)C1C(=O)c2ccccc2C1=O | 63.1% |
| O=C(O)C(c1ccccc1)C(O)c1ccccc1 (configuration not stated) | 93.6% |
| O=C(CCNNC(=O)c1ccncc1)NCc1ccccc1 | 88% |
| O=[N+]([O-])c1ccc(O)c(S(=O)(=O)O)c1 | 97.5% |
| C/C=C/CC(C)C(O)C1C(=O)NC(CC)C(=O)N(C)CC(=O)N(C)C(CC(C)C)C(=O)NC(C(C)C)C(=O)N(C)C(CC(C)C)C(=O)NC(C)C(=O)NC(C)C(=O)N(C)C(CC(C)C)C(=O)N(C)C(CC(C)C)C(=O)N(C)C(C(C)C)C(=O)N1C (configuration not stated) | 2.53% (active) |
| O=[N+]([O-])c1ccc(N=Nc2ccccc2)cc1 | 91.4% |
| O=C(CC(=O)c1ccccc1O)c1ccccc1 | 91% |
| CCn1c(=O)n(C)c2c(=O)n(C)c(=O)n(C)c21 | 107% |
| CCCCCCCCCCCCCCCCC1CC(=O)OC1=O (configuration not stated) | 102% |
| O=C1c2ccccc2C(=O)N1OCc1ccccc1 | 108% |
| CC(=O)C1CCCCC1 | 103% |
| Nc1ccc(CC(=O)O)c(N)c1 | 93.3% |
| CN(C)c1ccc(CNC(C(=O)c2ccccc2)c2ccccc2)cc1 (configuration not stated) | 99.2% |
| CC(C)COC(=O)COC(=O)OCCOCCOC(=O)OCC(=O)OCC(C)C | 97.6% |
| S=C(Nc1ccccc1)N1CCCCC1 | 90.5% |
| O=C(O)CCCc1ccccc1 | 108% |
